Data taken from the supplement of paper PMC12045047.
Counter-ions that a name gives are not always drawn.

The molecules below were run on primary human airway basal cells (HBEC, luciferase-transduced) (assay: proliferation (luciferase bioluminescence) Z score relative to plate mean; higher = more proliferation / more cells, active = 1.96 or more). Conditions: donor: 1; 0.5 µM; library: ENZO Libraries; 4 days.
Description: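 Primary human bronchial epithelial (airway basal) cells from two donors, lentivirally transduced with pHIV-Luc-ZsGreen, were seeded at 2000 cells/well in 384-well plates in FAD medium with ENZO or Prestwick library compounds and cultured for 4 days. Luciferin was then added and bioluminescence was read as a measure of cell number. Relative light units were converted to Z scores against the plate, and the mean of triplicate wells is reported.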

| Compound | proliferation |
| --- | --- |
| CCCC[C@@H](C=O)NC(=O)OC(C)(C)C | 0.474 (inactive) |
| CCC(C)[C@H](NS(=O)(=O)c1cccc2ccccc12)C(=O)N[C@H](C=O)Cc1c[nH]c2ccccc12 (some centres undefined) | -0.192 (inactive) |
| Cn1cnc2c(NCc3ccccc3)nc(NCCO)nc21 [Olomoucine] | 0.166 (inactive) |
| N#C/C(=C\c1ccc(O)c(O)c1)C(=O)Nc1ccccc1 | 0.183 (inactive) |
| C[C@]1(Cn2ccnn2)[C@H](C(=O)O)N2C(=O)C[C@H]2S1(=O)=O [Tazobactam] | 0.216 (inactive) |
| CC(C)C[C@H](NC(=O)N[C@H](C(=O)N[C@@H](CCC(N)=O)C(=O)N[C@@H](C)C=O)[C@@H]1CCNC(=N)N1)C(=O)O [Elastatinal] | -0.455 (inactive) |
| N=C(N)Nc1ccc(C(=O)Oc2ccc3cc(C(=N)N)ccc3c2)cc1 [Nafamostat mesylate] | 0.0117 (inactive) |
| O=C(CCCN1C(=O)c2cccc3cccc(c23)C1=O)NO [Nullscript] | 0.202 (inactive) |
| Cc1cc2ncc(-c3ccccc3)nc2cc1C | 5.22 (active) |
| Oc1ccc(-c2nc(-c3ccc(F)cc3)c(-c3ccncc3)[nH]2)cc1 | 0.995 (inactive) |
| COc1cc(/C=C(\C#N)C(N)=O)cc(CSc2nc3ccccc3s2)c1O | -0.428 (inactive) |
| Nc1ncn([C@H]2C[C@H](O)[C@@H](CO)O2)c(=O)n1 [5-Aza-2'-deoxycytidine] | -0.383 (inactive) |
| O=C(O)c1cc(NCc2cc(O)ccc2O)ccc1O [2-Hydroxy-5-(25-dihydroxybenzylamino)benzoic acid] | -0.149 (inactive) |
| CC[C@H](C)[C@H](N)C(=O)N1CCSC1 [P32/98 hemifumarate salt] | -0.342 (inactive) |
| O=C(CCCCCCC(=O)NO)NO [Suberoyl bis-hydroxamic acid] | 0.147 (inactive) |
| CCCC[C@@H](C=O)NC(=O)[C@H](CC(C)C)NC(=O)OCc1ccccc1 [Calpeptin] | -0.319 (inactive) |
| CC(C)C[C@H](NC(=O)[C@H]1O[C@@H]1C(=O)O)C(=O)NCCCCN=C(N)N | -0.0103 (inactive) |
| CC(C)c1cc(/C=C(\C#N)C(=O)NCCCc2ccccc2)cc(C(C)C)c1O | -0.208 (inactive) |
| CC(NC(=O)C(Cc1ccccc1)NC(=O)OCc1ccccc1)C(=O)CF (centres undefined) | -0.176 (inactive) |
| O=C1Nc2ccc([N+](=O)[O-])cc2C1=O [5-Nitroisatin] | 0.112 (inactive) |
| CC(=O)Nc1ccc(C(=O)Nc2ccccc2N)cc1 | 0.183 (inactive) |
| C[S+]([O-])c1ccc(-c2nc(-c3ccc(F)cc3)c(-c3ccncc3)[nH]2)cc1 (centres undefined) | 0.838 (inactive) |

Same assay, conditions: donor: 1; 5 µM; library: ENZO Libraries; 4 days

| Compound | proliferation |
| --- | --- |
| CCCC[C@@H](C=O)NC(=O)OC(C)(C)C | -0.0416 (inactive) |
| CCC(C)[C@H](NS(=O)(=O)c1cccc2ccccc12)C(=O)N[C@H](C=O)Cc1c[nH]c2ccccc12 (some centres undefined) | -0.56 (inactive) |
| Cn1cnc2c(NCc3ccccc3)nc(NCCO)nc21 [Olomoucine] | -0.244 (inactive) |
| N#C/C(=C\c1ccc(O)c(O)c1)C(=O)Nc1ccccc1 | 0.06 (inactive) |
| C[C@]1(Cn2ccnn2)[C@H](C(=O)O)N2C(=O)C[C@H]2S1(=O)=O [Tazobactam] | 0.201 (inactive) |
| CC(C)C[C@H](NC(=O)N[C@H](C(=O)N[C@@H](CCC(N)=O)C(=O)N[C@@H](C)C=O)[C@@H]1CCNC(=N)N1)C(=O)O [Elastatinal] | -0.0211 (inactive) |
| N=C(N)Nc1ccc(C(=O)Oc2ccc3cc(C(=N)N)ccc3c2)cc1 [Nafamostat mesylate] | -0.0211 (inactive) |
| O=C(CCCN1C(=O)c2cccc3cccc(c23)C1=O)NO [Nullscript] | -0.00941 (inactive) |
| Cc1cc2ncc(-c3ccccc3)nc2cc1C | 2.1 (active) |
| Oc1ccc(-c2nc(-c3ccc(F)cc3)c(-c3ccncc3)[nH]2)cc1 | 0.0853 (inactive) |
| COc1cc(/C=C(\C#N)C(N)=O)cc(CSc2nc3ccccc3s2)c1O | -0.258 (inactive) |
| Nc1ncn([C@H]2C[C@H](O)[C@@H](CO)O2)c(=O)n1 [5-Aza-2'-deoxycytidine] | -0.302 (inactive) |
| O=C(O)c1cc(NCc2cc(O)ccc2O)ccc1O [2-Hydroxy-5-(25-dihydroxybenzylamino)benzoic acid] | -0.503 (inactive) |
| CC[C@H](C)[C@H](N)C(=O)N1CCSC1 [P32/98 hemifumarate salt] | -0.616 (inactive) |
| O=C(CCCCCCC(=O)NO)NO [Suberoyl bis-hydroxamic acid] | -0.101 (inactive) |
| CCCC[C@@H](C=O)NC(=O)[C@H](CC(C)C)NC(=O)OCc1ccccc1 [Calpeptin] | 0.152 (inactive) |
| CC(C)C[C@H](NC(=O)[C@H]1O[C@@H]1C(=O)O)C(=O)NCCCCN=C(N)N | -0.0032 (inactive) |
| CC(C)c1cc(/C=C(\C#N)C(=O)NCCCc2ccccc2)cc(C(C)C)c1O | -0.405 (inactive) |
| CC(NC(=O)C(Cc1ccccc1)NC(=O)OCc1ccccc1)C(=O)CF (centres undefined) | -0.114 (inactive) |
| O=C1Nc2ccc([N+](=O)[O-])cc2C1=O [5-Nitroisatin] | -0.27 (inactive) |
| CC(=O)Nc1ccc(C(=O)Nc2ccccc2N)cc1 | -0.038 (inactive) |
| C[S+]([O-])c1ccc(-c2nc(-c3ccc(F)cc3)c(-c3ccncc3)[nH]2)cc1 (centres undefined) | 0.0347 (inactive) |
